Measured values: PubChem BioAssay AID1159580 (chemical genetic matrix, 2015)
Several values for one entry are separate records, joined by “and”; a condition that tells them apart may be missing. Equal entries are not always repeated. In all, about 5,500 compounds went through this assay and about 2,000 (36%) were called active. Another 18% or so got no clear call; they are omitted. Rule as the data show it: active = normalized growth mostly below about 0.91 (no sharp cut-off); inconclusive = no clear call, values can overlap the other calls; inactive = mostly above about 0.92. Some of the results follow.

Assay: chemical genetic growth profiling, strain panel (AID 1159580);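 also: tested at 20 µM; growth read once vehicle control cultures reached saturation at 30 °C; 1 = growth at the plate median or of vehicle wells; lower values mean less growth of the strain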
Details: S. cerevisiae deletion strains, growth OD

Measured: normalized growth

Cc1cc(-c2ccccc2)nnc1NCCN1CCOCC1
inactive: locus YAL013W, strain DEP1, active compounds read low 1 | locus YAL021C, strain ccr4, active compounds read low 0.985 | locus YAL026C, strain drs2, active compounds read low 0.991 | locus YAL030W, strain snc1, active compounds read low 0.986 | locus YBL061C, strain skt5, active compounds read low 0.991 | locus YBR009C, strain hhf1, active compounds read low 0.989 | locus YBR021W, strain FUR4, active compounds read low 0.999 | locus YBR023C, strain chs3, active compounds read low 0.989 | locus YBR171W, strain sec66, active compounds read low 0.977 | locus YBR229C, strain ROT2, active compounds read low 1.01 | locus YBR231C, strain swc5, active compounds read low 0.989 | locus YBR279W, strain paf1, active compounds read low 0.986 | locus YCL011C, strain gbp2, active compounds read low 0.983 | locus YCL016C, strain dcc1, active compounds read low 0.984 | locus YCL029C, strain bik1, active compounds read low 0.964 | locus YCL061C, strain MRC1, active compounds read low 0.985 | locus YCL069W, strain vba3, active compounds read low 0.988 | locus YCR088W, strain abp1, active compounds read low 0.99 | locus YDL005C, strain med2, active compounds read low 0.99 | locus YDL035C, strain GPR1, active compounds read low 1.03 | locus YDL040C, strain nat1, active compounds read low 0.992 | locus YDL074C, strain BRE1, active compounds read low 0.986 | locus YDL101C, strain DUN1, active compounds read low 0.995 | locus YDL134C, strain PPH21, active compounds read low 1.01 | locus YDL185W, strain tfp1, active compounds read low 0.941 | locus YDL192W, strain arf1, active compounds read low 0.974 | locus YDR001C, strain nth1, active compounds read low 0.99 | locus YDR069C, strain doa4, active compounds read low 1 | locus YDR101C, strain arx1, active compounds read low 0.977 | locus YDR137W, strain rgp1, active compounds read low 0.991 | locus YDR150W, strain NUM1, active compounds read low 0.992 | locus YDR159W, strain sac3, active compounds read low 1.01 | locus YDR162C, strain NBP2, active compounds read low 1.01 | locus YDR195W, strain ref2 0.974 | locus YDR297W, strain sur2, active compounds read low 0.997 | locus YDR318W, strain mcm21, active compounds read low 0.98 | locus YDR334W, strain swr1, active compounds read low 0.983 | locus YDR335W, strain msn5, active compounds read low 0.986 | locus YDR388W, active compounds read low 0.986 | locus YDR392W, strain spt3, active compounds read low 0.924 | locus YDR502C, strain sam2, active compounds read low 1 | locus YEL003W, strain gim4, active compounds read low 0.998 | locus YEL037C, strain rad23, active compounds read low 0.994 | locus YEL061C, strain CIN8 (second series), active compounds read low 0.991 | locus YEL061C, strain CIN8, active compounds read low 0.997 | locus YER015W, strain faa2, active compounds read low 0.997 | locus YER016W, strain bim1, active compounds read low 1 | locus YER110C, active compounds read low 0.982 | locus YER111C, strain swi4, active compounds read low 0.985 | locus YER155C, strain BEM2 (second series), active compounds read low 1 | locus YER155C, strain BEM2, active compounds read low 1 | locus YER167W, strain BCK2, active compounds read low 1 | locus YFR010W, strain ubp6, active compounds read low 0.992 | locus YGL078C, strain dbp3, active compounds read low 0.991 | locus YGL086W, strain mad1, active compounds read low 1.01 | locus YGL167C, strain pmr1, active compounds read low 0.991 | locus YGL173C, strain kem1, active compounds read low 0.983 | locus YGL227W, strain vid30, active compounds read low 0.987 | locus YGL240W, strain doc1, active compounds read low 0.974 | locus YGL248W, strain PDE1, active compounds read low 1.02 | locus YGL253W, strain hxk2, active compounds read low 0.987 | locus YGR078C, strain PAC10, active compounds read low 1 | locus YGR135W, strain pre9, active compounds read low 0.993 | locus YGR229C, strain SMI1, active compounds read low 1.03 | locus YGR252W, strain gcn5, active compounds read low 1.13 | locus YHR013C, strain ard1, active compounds read low 0.983 | locus YHR027C, strain rpn1, active compounds read low 0.987 | locus YHR030C, strain SLT2, active compounds read low 1 and 0.966 | locus YHR079C, strain IRE1 (second series), active compounds read low 0.972 | locus YHR079C, strain IRE1, active compounds read low 0.961 | locus YHR094C, strain hxt1, active compounds read low 0.969 | locus YHR129C, strain ARP1, active compounds read low 0.996 | locus YHR142W, strain chs7, active compounds read low 0.981 | locus YHR200W, strain rpn10, active compounds read low 0.97 | locus YIL066C, strain RNR3, active compounds read low 1.01 | locus YIL073C, strain SPO22, active compounds read low 0.953 | locus YIL125W, strain kgd1, active compounds read low 0.977 | locus YIR030C, strain dcg1, active compounds read low 0.979 | locus YJL092W, strain hpr5, active compounds read low 0.988 | locus YJL095W, strain BCK1 (second series), active compounds read low 0.99 | locus YJL095W, strain BCK1, active compounds read low 0.976 and 0.961 | locus YJL115W, strain asf1, active compounds read low 0.991 | locus YJL129C, strain trk1, active compounds read low 0.968 | locus YJL134W, strain LCB3, active compounds read low 1.01 | locus YJL154C, strain vps35, active compounds read low 1 | locus YJL164C, strain tpk1, active compounds read low 0.987 | locus YJL166W, strain qcr8, active compounds read low 0.993 | locus YJL168C, strain set2, active compounds read low 0.973 | locus YJL187C, strain SWE1 (second series), active compounds read low 0.997 | locus YJL187C, strain SWE1, active compounds read low 0.986 | locus YJR043C, strain POL32, active compounds read low 0.99 | locus YJR066W, strain TOR1, active compounds read low 0.918
